Inconclusive results are not listed. Activity calls are given as the source filed them. Calls come from the whole dose curve; as a rule, active = well fitted inhibition curve with a large enough effect; inconclusive = small, poorly fitted or top-dose-only effect; inactive = flat fitted curve, though single readings scatter.
How the values were obtained:
Assay in all cases: qHTS profiling for inhibitors of Plasmodium falciparum proliferation (AID 504749); note: nearly all actives have a fitted effect of over 60% in size
Details in all cases: P. falciparum in erythrocytes, SYBR Green DNA, 72 h; series mostly up to 28.7 µM
3D7 = system: 3D7
Procedure, shortened: (§1)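 Three-day growth assay of blood-stage parasites in erythrocytes (0.3% parasitemia, 2.5% hematocrit) at 37 C, 5% CO2, quantified by SYBR Green DNA staining after overnight detergent lysis.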

7G8 = system: 7G8
Procedure, shortened: as §1

AA1029 = system: AA1029
Procedure, shortened: as §1

C2A = system: C2A
Procedure, shortened: as §1

CP185 = system: CP185
Procedure, shortened: as §1

CP191 = system: CP191
Procedure, shortened: as §1

CP217 = system: CP217
Procedure, shortened: as §1

CP237 = system: CP237
Procedure, shortened: as §1

CP250 = system: CP250
Procedure, shortened: as §1

CP252 = system: CP252
Procedure, shortened: as §1

CP256 = system: CP256
Procedure, shortened: as §1

DFO2036 = system: DFO2036
Procedure, shortened: as §1

Dd2 = system: Dd2
Procedure, shortened: as §1

ECU = system: ECU
Procedure, shortened: as §1

N140 = system: N140
Procedure, shortened: as §1

P93_24 = system: P93_24
Procedure, shortened: as §1

P94_40 = system: P94_40
Procedure, shortened: as §1

SC27B = system: SC27B
Procedure, shortened: as §1

TAB109 = system: TAB109
Procedure, shortened: as §1

TAB165 = system: TAB165
Procedure, shortened: as §1

Measured: Potency

CC(=O)OC1CC2CCC1(C)C2(C)C (stereo not given)
inactive: all assays above
